{"source": "PubChem BioAssay AID540308", "about": "(The Scripps Research Institute Molecular Screening Center, 2011)", "note": "The whole screen tested about 360,000 compounds, of which about 3,500 (0.97%) were called active. The sample holds actives, similar compounds and a random draw of the others, so the mix is not that of the screen. Values without a mark were called inactive.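 Rule for the calls: active = activation above a per-plate cutoff, the mean activation of sample wells on that plate plus 3 SD (cut at about 8% in these data); inactive = the rest.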"}
{"biological_target": "Melanocortin receptor 4 (Homo sapiens) (UniProt P32245)", "sequence (P32245 whole entry, looked up)": "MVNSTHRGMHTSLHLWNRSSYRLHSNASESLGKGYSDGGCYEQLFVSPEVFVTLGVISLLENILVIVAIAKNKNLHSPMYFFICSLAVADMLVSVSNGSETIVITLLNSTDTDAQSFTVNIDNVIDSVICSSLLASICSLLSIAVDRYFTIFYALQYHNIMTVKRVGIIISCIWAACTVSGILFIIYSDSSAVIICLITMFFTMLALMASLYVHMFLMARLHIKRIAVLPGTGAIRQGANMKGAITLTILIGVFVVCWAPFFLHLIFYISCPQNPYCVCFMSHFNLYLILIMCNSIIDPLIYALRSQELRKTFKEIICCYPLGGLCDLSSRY", "assay": "MC4R agonists recruiting beta-arrestin, primary screen, cell-based, luminescence, agonist arm of biased-ligand search (AID 540308)", "settings": "U2OS MC4R beta-arrestin complementation, at 8.9 µM, active compounds read high, percent of melanotan II response, DMSO zero"}
{"smiles": "CCc1nc2ccc(C(=O)Nc3ccc(OC)c(OC)c3)cn2c1N(C)C(=O)c1cccc(OC)c1", "activation": "-1.68%"}
{"smiles": "COc1cc(C(O)c2nc(-c3cnn(C)c3)cs2)ccc1F", "note": "(configuration not stated)", "activation": "-1.52%"}
{"smiles": "C[C@H]([C@@H](O)[C@@H](O)[C@@H](C)C(C)(C)C)[C@H]1CC[C@H]2C3CC[C@H]4C[C@H](OS(=O)(=O)O)[C@@H](OS(=O)(=O)O)C[C@]4(C)[C@H]3CC[C@]12C", "note": "(some centres not stated)", "activation": "0.15%"}
{"smiles": "CC1(C(=O)NS(=O)(=O)Cc2cccc(Cl)c2)CCN1C(=O)Cc1ccccc1", "note": "(configuration not stated)", "activation": "-0.92%"}
{"smiles": "O=CNc1cc(-c2ccc(C(=O)N3CCOCC3)cc2)cn2c(-c3ccc(F)cc3)cnc12", "activation": "0.33%"}
{"smiles": "Cc1ccc(C(=O)Nc2sc(Cc3ccc4c(c3)OCO4)c(C)c2C(N)=O)cc1", "activation": "0.85%"}
{"smiles": "N#Cc1ccc(-c2ccc3nccn3c2)cc1", "activation": "-0.91%"}
{"smiles": "CCN(CC)c1ccc(C(=O)N/N=C/c2ccc(N3CCOCC3)cc2)cc1", "activation": "26.7% (active)"}
{"smiles": "COc1cc(OC)c(C(=O)OCC(=O)N2CC(=O)Nc3ccccc32)cc1OC", "activation": "-2.02%"}
{"smiles": "Cn1cc(S(=O)(=O)NC(c2ccccc2)c2ccccc2)c(=O)n(C)c1=O", "activation": "-0.18%"}
{"smiles": "O=[N+]([O-])c1cccc(C=NN=Cc2ccccc2O)c1", "activation": "9.24% (active)"}
{"smiles": "O=C(Nc1ccc(Cl)cc1)c1csc([C@H]2C[C@H](O)[C@@H](CO)O2)n1", "activation": "-0.15%"}
{"smiles": "CCOc1ccc(/C=C/C(=O)OCC(=O)c2ccccc2OC)cc1OC", "activation": "12.9% (active)"}
{"smiles": "c1ccc(Cn2nnc3c(NCC4CC4)ncnc32)cc1", "activation": "2.35%"}
{"smiles": "O=C(NCCCN1CCOCC1)c1cc(-c2cccc(O)c2)on1", "activation": "-2.51%"}
{"smiles": "Clc1ccc2nc(-c3ccccc3)nc(C(Cl)Cl)c2c1", "activation": "1.35%"}
{"smiles": "CC(C)c1ccc2c(c1)c(SC(C)(C)C)c(CC(C)(C)C(=O)O)n2Cc1ccc(Cl)cc1", "activation": "15.9% (active)"}
{"smiles": "COc1cccc(NC(=O)Nc2ccc(F)cc2)c1", "activation": "1.45%"}
{"smiles": "O=C(Nc1nnc([C@H]2C[C@H](O)[C@@H](CO)O2)s1)c1cccc(Cl)c1", "activation": "0.51%"}
{"smiles": "CC(C)CNC(=O)C1(C)CCCN1C(=O)CSc1ccccc1", "note": "(configuration not stated)", "activation": "-1.48%"}
{"smiles": "COc1ccc(Cn2c(C)c(C)c(C#N)c2NC(=O)Nc2ccc(F)cc2)cc1", "activation": "9.65% (active)"}
{"smiles": "CC1(C(=O)O)CCN1C(=O)/C=C/c1ccccc1", "note": "(configuration not stated)", "activation": "0.27%"}
{"smiles": "O=C(c1cc(-c2ccc(O)cc2)on1)N1CCOCC1", "activation": "-1.26%"}
{"smiles": "CCOC(=O)c1c(NC(=O)C2CCN(S(=O)(=O)c3ccc(Cl)cc3)CC2)sc2c1CCCC2", "activation": "2.72%"}
{"smiles": "CCOC(=O)CNC(=O)/C=C/c1c(Cl)cccc1Cl", "activation": "-0.83%"}
{"smiles": "CC(C)(C(=O)N1CCC1(C)C(=O)NS(=O)(=O)c1ccc(Br)cc1)c1ccccc1", "note": "(configuration not stated)", "activation": "-0.16%"}
{"smiles": "COC(=O)CSc1nnc(-c2cccnc2)o1", "activation": "-1.17%"}
{"smiles": "CCNC(=O)C1(C)CCN(Cc2ccc(C(=O)OCC)o2)C1", "note": "(configuration not stated)", "activation": "-1.16%"}
{"smiles": "CCOC(=O)N/N=C/c1cn(Cc2ccccc2Cl)c2ccccc12", "activation": "-2.13%"}
{"smiles": "Cn1c(=S)sc2ccc3ccccc3c21", "activation": "18.2% (active)"}
{"smiles": "CC(C)c1cccc(-c2csc(C(O)c3ccccc3)n2)c1", "note": "(configuration not stated)", "activation": "5.31%"}
{"smiles": "CC(Oc1ccc(Br)cc1)C(=O)NCC(c1ccco1)N1CCCCC1", "note": "(configuration not stated)", "activation": "0.14%"}
{"smiles": "O=C(Nc1cccc2cccnc12)c1ccc2sc([C@H]3C[C@H](O)[C@@H](CO)O3)nc2c1", "activation": "0.55%"}
{"smiles": "CCc1ccc2c(c1)cc(CN(C(=S)Nc1ccccc1Cl)C1CC1)c1nnnn12", "activation": "12.6% (active)"}
{"smiles": "CCN(c1ccccc1)S(=O)(=O)c1ccc(NC(=O)C(C)(C)C)cc1", "activation": "-0.35%"}
{"smiles": "CC1(C)CN(CCc2ccccc2)C(=O)[C@H]1CC(=O)Nc1ccc(Br)cc1", "activation": "1.43%"}
{"smiles": "COc1ccc(NC(=O)C2Cc3c(-c4ccc5c(c4)OCO5)ccnc3O2)cn1", "note": "(configuration not stated)", "activation": "2.24%"}
{"smiles": "Cc1ccc(-n2nc(C)c(/C=N/NC(=O)c3cccs3)c2Cl)cc1", "activation": "20.9% (active)"}
{"smiles": "O=C(Nc1sc2c(c1-c1nc3ccccc3[nH]1)CCCC2)C1CC1", "activation": "14.1% (active)"}
{"smiles": "O=C(NCc1ccco1)c1cccc(-c2ccc3nncn3c2)c1", "activation": "1.37%"}
{"smiles": "Cc1noc(C)c1C(=O)N1CCC1(C)C(=O)NS(=O)(=O)c1ccc(C#N)cc1", "note": "(configuration not stated)", "activation": "-1.23%"}
{"smiles": "Cc1ccc(-n2c(SCC(=O)NCCC3=CCCCC3)nc3n[nH]c(C)c3c2=N)cc1Cl", "activation": "18.2% (active)"}
{"smiles": "COc1ccccc1Cn1c(CO)nc2ccccc21", "activation": "1.82%"}
{"smiles": "CCNC(=O)C1CCCN(C(=O)c2ccc(OC)cc2OC)CC1", "note": "(configuration not stated)", "activation": "0.47%"}
{"smiles": "O=C(COc1ccc(/C=N/NC(=O)c2ccc(O)cc2)cc1)Nc1ccc([N+](=O)[O-])cc1", "activation": "2.23%"}
{"smiles": "COc1cccc(C(O)c2nc(-c3ccc(C)c(C)c3)cs2)c1", "note": "(configuration not stated)", "activation": "1.59%"}
{"smiles": "CCCOc1ccc(C(=O)C(CCC(CNCC)C(=O)c2ccc(OCCC)cc2)CNCC)cc1", "note": "(configuration not stated)", "activation": "24.6% (active)"}
{"smiles": "O=C(COC(=O)CCCN1C(=O)c2cccc3cccc(c23)C1=O)NC1CCS(=O)(=O)C1", "note": "(configuration not stated)", "activation": "0.21%"}
{"smiles": "Cc1ccc(S(=O)(=O)N(C)CC(=O)OCC(=O)Nc2ccccc2)cc1", "activation": "-2.23%"}
{"smiles": "COc1ccc(NC(=O)CCCC2CCCCC2)c(OC)c1", "activation": "-1.23%"}
{"smiles": "COc1cccc(CNC(=O)c2nnn(CC(=O)Nc3cc(C)ccc3C)c2N)c1", "activation": "3.53%"}
{"smiles": "Cc1c(C(=O)NCC2CC2)sc(=O)n1Cc1cccc(F)c1", "activation": "1.11%"}
{"smiles": "Cc1ccc(NS(=O)(=O)c2cc3c(cc2Br)NC(=O)CO3)cc1C", "activation": "1.67%"}
{"smiles": "Cc1ccc(C(NC(=O)C2CCN(CCOc3ccc(Cl)cc3Cl)CC2)c2ccccn2)cc1", "note": "(configuration not stated)", "activation": "4.91%"}
{"smiles": "O=C(Nc1nnc(Cc2ccc(Cl)cc2)s1)c1ccncc1", "activation": "-0.7%"}
{"smiles": "CC(C)Oc1ccc(CN2CCC2(C)C(=O)NCc2ccc(C(F)(F)F)cc2)cc1", "note": "(configuration not stated)", "activation": "0.02%"}
{"smiles": "N/C(=N\\OC(=O)N1c2ccccc2Sc2ccccc21)c1ccc(Br)cc1", "activation": "8.26% (active)"}
